CRFBP-R2 agonist: agonists of CRF-BP/CRF-R2 complex, primary screen, cell-based, HEK293, calcium dye fluorescence, uHTS; hit rate 0.46% among 350,000; activation, % at 13.2 µM; calcium dye fluorescence (FLIPR); percent of saturating CRF peptide response; AID 588473, 2011; CRF-binding protein / CRF receptor 2 complex (human);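 active = activation of at least 50%, plus an integration ratio under a set limit after plate pattern correction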;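 also: plate controls were neutral control wells without compound for no effect and CRF at EC100 for full effect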
Cardiac RTF inh: cardiac RTF calcium sensitivity inhibitors, primary screen, biochemical, IANBD-TnC fluorescence, EC70 calcium; IANBD-labeled cardiac RTF, Ca2+ fluorescence; AID 493244, 2011; Troponin I, cardiac muscle (Homo sapiens) + Troponin T, cardiac muscle (Homo sapiens) + …; inhibition, % at 7.15 µM; hit rate 0.12% among 340,000;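 active = inhibition above the mean inhibition of all tested compounds plus 3 SD, cut at about 17% in these data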;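 also: assay run at fixed EC70 calcium of 1.6 mM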
CRFR2-BP antag: antagonists of CRF-BP/CRF-R2 complex, primary screen, cell-based, HEK293, calcium dye fluorescence, uHTS; inhibition, % at 11.8 µM; hit rate 0.59% among 350,000; CRF-induced calcium fluorescence;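 active = inhibition of the ligand-induced calcium signal above about 50% at the single tested concentration, limit read from the data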
RTF Ca sens act: cardiac RTF calcium sensitivity activators, primary screen, biochemical, IANBD-TnC fluorescence, EC20 calcium | AID 493008, 2010 | IANBD-labeled TnC RTF fluorescence at EC20 calcium; 0% EC20 calcium, 100% full calcium | hit rate 0.24% among 340,000 | Troponin I, cardiac muscle (Homo sapiens) + Troponin T, cardiac muscle (Homo sapiens) + … | activation, % at 7.2 µM;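 active = activation above the mean over all tested compounds plus 3 SD, cut at about 30% in these data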;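 also: rise in fluorescence read as greater calcium sensitivity of cardiac thin filaments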
IDE cell inh: human IDE inhibitors in live cells, primary screen, fluorescence polarization, HEK cells, FAbetaB substrate. Insulin-degrading enzyme (Homo sapiens), P14735. hit rate 0.41% among 320,000. inhibition, % at 5.59 µM. AID 434962, 2010. FAbetaB cleavage;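 active = percent inhibition above the average of all tested compounds plus 3 SD, set per screening campaign, cut at about 16% in these data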;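 also: IDE supplied by intact live HEK cells; FP after avidin binding of uncleaved biotin substrate so inhibition keeps polarization high; 0% = DMSO wells and 100% = 60 µM reference IDE inhibitor Ii1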
IDE cell activ: human IDE activators in live cells, primary screen, fluorescence polarization, HEK cells, FAbeta-B substrate; activation, % at 5.96 µM; Insulin-degrading enzyme (Homo sapiens), P14735; hit rate 0.073% among 340,000; FAbeta-B cleavage; 0% vehicle, 100% cell-free pure enzyme wells; AID 493087, 2011;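 active = activation above the mean of all tested compounds plus 3 SD, set per screening campaign, cut at about 17% in these data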
Active calls of the source: *; . = no result shown. Most compounds without a hit are left out; they make up all but 1.5% or so of the library.

SMILES	CRFBP-R2 agonist	Cardiac RTF inh	CRFR2-BP antag	RTF Ca sens act	IDE cell inh	IDE cell activ
Nc1nnc(SCc2ccc(F)cc2Cl)s1	-6.8	-6.2	58.3*	9.7	3.8	-1.8
C/C(=C\c1ccccc1)CN1CCC(C(=O)N2CCCCC2)CC1	-2.6	-2.5	95.8*	-1.9	7.4	2.3
COc1ccccc1N1CCN(C(=O)NCc2cccc(C(F)(F)F)c2)CC1	0.8	-3.4	-1.3	-5.3	-2.0	5.6
COc1ccc(NC(=O)N(C)C[C@H]2Oc3ccc(NC(=O)CCN4CCOCC4)cc3C(=O)N([C@@H](C)CO)C[C@H]2C)cc1	3.9	-8.4	3.2	8.0	0.3	2.5
COc1ccc(Cn2c(-c3ccc(OC)cc3)nc3c(c(=O)c4ccccc4n3C)c2=O)cc1	.	.	.	.	-10.6	.
Cc1ccc(-n2c3nc(=O)[nH]c(=O)c-3cc3cc([N+](=O)[O-])ccc32)cc1C	57.7*	1.8	-72.6	-1.2	-3.6	-3.3
COc1ccc(NC(=O)CN(C)C(=O)c2ccc(S(=O)(=O)Nc3ccccc3C)cc2)cc1	-1.2	-8.0	-0.5	1.6	.	0.6
COCCN(CCOC)Cc1c(O)ccc2c1O/C(=C\c1ccc(C)o1)C2=O	4.3	-86.2	5.5	146.8*	3.5	-7.8
O=C(NCc1cccc(Cl)c1)C1CCC(=O)N(CC2CCCCC2)C1 (centres undefined)	-4.3	-6.1	85.7*	-1.0	-5.5	2.5
COc1ccccc1/C=N\NC(=O)c1ccc(COc2ccc(C)c(C)c2)o1	4.0	3.7	-12.4	3.8	7.7	0.5
Cc1ccc[n+](-c2nc([O-])sc2C=O)c1	92.2*	-114.1	-54.9	94.0*	9.0	1.7
COc1ccc(OC2C(=O)N(c3ccc(C)c(C)c3)C2c2ccc(OC)c(OC)c2)cc1 (centres undefined)	4.1	1.9	17.2	-5.4	-1.6	4.2
COc1ccccc1C(=O)NCCC(=O)NCCCSc1ccccc1	-2.9	8.2	11.5	2.9	3.3	-0.6
CC(=O)c1cc(C#N)c(Oc2ccc(Cl)cc2Cl)nc1C	-5.8	-10.7	55.5*	3.6	0.6	2.8
COCCN(C(=O)CCC(=O)Nc1nccs1)C(C(=O)NCCC(C)C)c1ccc(OC)cc1 (centres undefined)	1.0	-10.2	-3.0	0.1	7.7	5.0
O=C(NCN1CCCCC1)c1cnccn1	0.2	-6.7	50.8*	1.9	-0.5	3.5
N=c1c(S(=O)(=O)c2ccccc2)cc2c(=O)n3ccccc3nc2n1Cc1ccco1	88.6*	-12.5	6.6	-0.3	6.2	-3.4
O=Cc1ccc(-c2ccccc2C(=O)O)o1	-2.1	1.8	9.0	6.4	3.6	1.0
Cc1ccccc1-c1cccc([C@@H]2C[C@H]3[C@H](CON3C)CN2Cc2cc(Cl)cc(Cl)c2)c1	12.8	-6.2	-2.5	-1.8	.	-6.2
COc1cc2cc(C(=O)N(C)C3CCS(=O)(=O)C3)[nH]c2cc1OC (centres undefined)	0.5	-10.3	-1.6	4.1	10.9	-4.8
N#CC1=C(N)Oc2ccc3ccc(O)cc3c2C1c1ccsc1 (centres undefined)	70.6*	-106.4	-43.9	98.9*	.	-8.2
COc1ccccc1N=Cc1c(C)c(C#N)c2[nH]c3ccccc3n2c1=O	27.4	-13.0	-30.4	62.1*	0.6	-0.7
COc1ccc(/C=N/NS(=O)(=O)c2ccccc2)cc1OC(=O)c1ccc(C)cc1	-3.2	4.1	50.6*	1.2	-2.1	1.2
O=C(O)C(c1ccccc1)N1C(=O)/C(=C\c2ccc(-c3ccccc3Cl)o2)SC1=S (centres undefined)	90.9*	-1.7	-103.7	2.4	10.5	-6.0
Cc1nn(S(=O)(=O)c2cccs2)c(C)c1Sc1ccc([N+](=O)[O-])cc1	1.0	-8.2	58.5*	0.8	0.7	3.3
SMILES	CRFBP-R2 agonist	Cardiac RTF inh	CRFR2-BP antag	RTF Ca sens act	IDE cell inh	IDE cell activ
Cc1cc(=O)oc(C)c1C(=O)Nc1ccc2ncccc2c1	78.2*	-32.3	-63.7	74.2*	1.3	-9.0
CCN1C(=O)/C(=C/C=C2\C=CN(CC)c3ccccc32)SC1=S	0.4	-4.1	52.7*	4.0	7.8	-5.4
Cc1nn(Cc2ccc(Cl)cc2Cl)c(C)c1NC(=O)c1ccc(COc2cc(Cl)ccc2Cl)o1	1.2	-2.6	6.5	-3.9	-0.4	1.2
Cc1ccc2c(c1)c(-c1csc(N)n1)c(C)n2C	1.5	-10.4	5.2	3.6	-0.1	-1.7
O=C(Nc1cc(S(=O)(=O)N2CCCCC2)ccc1O)c1ccccc1NS(=O)(=O)c1ccc(F)cc1	71.5*	-5.6	7.9	-6.9	5.4	5.5
CN(/N=C/c1ccc(N(C)C)cc1)C1=NS(=O)(=O)c2ccccc21	21.8	-11.9	-9.2	61.4*	4.6	-1.3
CN(C)c1ccc(/C=C2/SC(=O)N(CCN=C3NS(=O)(=O)c4ccccc43)C2=O)cc1	34.5	-1.2	-6.9	9.6	15.9	-9.7
CCOC(=O)c1[nH]c(C)c(C(=O)OCC)c1C	-1.0	-4.2	5.6	-0.7	4.0	0.9
Cc1cccc(CS(=O)(=O)Cc2ccc(C(=O)NC3CCCCC3)o2)c1	-2.5	-5.0	-0.9	1.7	-2.1	4.3
CCN1CCN(c2nc3ccccc3nc2C(C#N)S(=O)(=O)c2ccc(C)cc2)CC1 (centres undefined)	2.0	-3.3	11.7	-2.5	0.1	3.6
Cc1ccccc1OCC(=O)N1CCN(C(=O)COc2ccccc2C)CC1	-0.1	-0.1	-3.5	-5.2	-2.0	2.2
COC(=O)c1sc(N)c(C(=O)OC)c1CSc1nnnn1C	-3.6	-8.8	-2.2	-0.8	1.1	4.6
CC1=C(C)/C(=N\OS(=O)(=O)c2ccc(C)cc2)C=CC1=O	64.1*	10.2	-166.6	-2.6	1.2	-2.6
COc1ccc(OCc2cccc(C(=O)Nn3cc([N+](=O)[O-])cn3)c2)cc1	13.1	7.0	52.6*	1.9	-4.0	5.9
CCN1CCN(c2cc(N3CCN(C(=O)c4ccco4)CC3)c3c4c(onc24)-c2ccccc2C3=O)CC1	0.4	3.2	-3.0	1.6	4.5	1.4
C=CCN1C(c2cccc(C(F)(F)F)c2)=CS/C1=C(\C#N)c1nnc(N2CCOCC2)n1-c1ccccc1	57.7*	.	-15.8	.	.	.
COc1ccc(C(=O)N/N=C/c2ccc(OC)c(COc3ccc(F)cc3F)c2)cc1	0.0	-3.2	6.2	0.2	8.2	2.1
Cc1ccc(S(=O)(=O)C(C#N)c2nc3ccccc3nc2N2CCCC2)cc1 (centres undefined)	55.8*	-19.3	-54.9	2.8	0.4	0.3
Brc1ccc(-c2nnc(Cc3ccccc3)o2)cc1	-4.2	.	10.2	.	0.9	.

High-throughput results deposited in PubChem by several laboratories.
